# Compounds with a hit are over-represented: about 2.4% of the library has one in this group of screens.
# PKM2 activator: increases activity of human pyruvate kinase M2 | P14618 | purified PKM2, Kinase-Glo ATP luminescence, activation; response scale: 0% is enzyme alone, no compound | Potency, µM (doses to about 57.5 µM), actives largely listed as activators | actives 0.34% (n = 260,000) | AID 1631; also: nearly all actives have a fitted effect of over 55% in size
# Target sequence (P14618 whole entry, looked up): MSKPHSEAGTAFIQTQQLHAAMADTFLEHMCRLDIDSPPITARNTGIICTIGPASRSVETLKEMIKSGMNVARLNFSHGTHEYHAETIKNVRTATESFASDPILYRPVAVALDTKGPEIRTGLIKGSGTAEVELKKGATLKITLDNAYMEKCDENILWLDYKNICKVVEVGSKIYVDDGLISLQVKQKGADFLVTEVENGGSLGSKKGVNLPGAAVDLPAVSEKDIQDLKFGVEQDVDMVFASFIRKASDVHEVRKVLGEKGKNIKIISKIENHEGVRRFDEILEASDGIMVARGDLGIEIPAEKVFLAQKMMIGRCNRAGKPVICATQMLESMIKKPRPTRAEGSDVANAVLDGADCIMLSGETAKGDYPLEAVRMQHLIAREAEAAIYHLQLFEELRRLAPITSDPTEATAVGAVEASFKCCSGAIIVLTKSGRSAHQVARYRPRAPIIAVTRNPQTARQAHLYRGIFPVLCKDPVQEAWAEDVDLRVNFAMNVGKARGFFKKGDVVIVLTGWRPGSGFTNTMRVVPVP
#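 Purified hPK-M2 (>95%) run at intermediate activity with 0.1 mM ADP and 0.5 mM PEP in 50 mM imidazole pH 7.2, KCl, MgCl2; 1 h room temperature. ATP formed read by Kinase-Glo luminescence; normalized to uninhibited and no-enzyme controls.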
# Tb PFK inh: blocks T. brucei phosphofructokinase; Potency, µM (titrated, usually from 57.5 µM), most hits filed as inhibitors; T. brucei PFK, ADP-Glo luminescence; AID 485367; O15648; actives 0.17% (n = 330,000); also: nearly all actives have a fitted effect of over 60% in size
#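 Compounds were pin-transferred as a titration series up to 57 uM into substrate buffer (0.5 mM F6P, 0.1 mM ATP, pH 8.0), then 1.25 nM PFK was added and reactions ran 45 min before ADP-Glo detection.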
# Rango-impB inh: prevents formation of the Rango-importin beta complex | Q14974 | Rango CFP/YFP FRET sensor + importin beta, 45 min | Potency, µM (top dose mostly 92.2 µM) | actives 0.031% (n = 340,000) | AID 540263; calls by dose curve; also: nearly all actives have a fitted effect of over 15% in size
#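 FRET biosensor (snurportin 1 IBB flanked by EYFP and cerulean), 50 nM, with compound 5 min, then 0.125 microM importin beta in PBS, 1 mM DTT, 0.02% Tween-20, 0.1% BSA. CFP/YFP ratio read after 45 min at room temperature; pre-read flags interference.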
# Tb PGK inh: inhibitors of T. brucei phosphoglycerate kinase; PGK/GAPDH coupled, Kinase-Glo luminescence, 60 min; Potency, µM (highest dose often 57.5 µM), actives largely listed as inhibitors; P07378; actives 0.043% (n = 380,000); also: nearly all actives have a fitted effect of over 60% in size
#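 Luminescent ATP detection (Kinase-Glo Plus) follows a 60-minute room-temperature incubation, with wells lacking PGK as controls. Buffer: 100 mM TEA (pH 7.6), 5 mM MgCl2, 0.01% Tween-20. Coupling enzyme GAPDH (100 nM final) supplies unstable 1,3-BPG in-well.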
# Rango release inh: inhibition of RanGTP-driven Rango-importin beta dissociation. Biochemical FRET Rango-importin beta, RanGTP-induced dissociation. Potency, µM (doses to about 46.1 µM). actives 0.071% (n = 340,000). AID 540253; calls by dose curve; also: nearly all actives have a fitted effect of over 45% in size
#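 Rango/importin beta premix (0.1/0.25 uM final), PBS + 1 mM DTT + 0.02% Tween-20 + 0.1% BSA; cpd 5 min RT; FRET pre-read; + RanGTP-RCC1 (0.6 uM Ran, 2 mM GTP, 0.2 uM RCC1); 45 min RT; FRET post-read, ex 430, em 486/530 nm.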
# ELG1 repair inh: inhibitors of ELG1-dependent DNA repair in HEK293T cells; actives 2.3% (n = 330,000); HEK293T ELG1-luciferase reporter, luminescence, 16 h; DNA damage induced by 5-fluorouridine; Potency, µM (doses to about 46.1 µM), actives largely listed as inhibitors; also: nearly all actives have a fitted effect of over 55% in size
#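 Quantitative HTS, concentration-response format. 2,000 cells/well co-treated with 5-fluorouridine and compound, 16 hr in 5% CO2 at 37 °C; ONE-Glo luminescence read after 30 min.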
# HeLa viability: reduces HeLa cell viability in PKM2 activator counter-screen; shares compounds with PKM2 activator; HeLa viability, CellTiter-Glo ATP luminescence, 24 h; activity change, negative = cytotoxicity, % at 57.5 µM; 230 tested, under 10 active; AID 1898
# Numbers stand for hits; . = inactive; ? = inconclusive; / = not tested or not shown. Unless noted, calls follow the shape of the dose curve; as a rule, active = well fitted curve in the direction sought with a large enough effect; inconclusive = small, poorly fitted or top-dose-only effect, or another doubt; inactive = no such curve, though single readings can be large; an effect the other way counts as inactive or inconclusive.
SMILES,PKM2 activator,Tb PFK inh,Rango-impB inh,Tb PGK inh,Rango release inh,ELG1 repair inh,HeLa viability
Cc1ccc(-c2nc3ccccn3c2Nc2ccccc2)o1,2.2µM,.,.,.,.,.,.
Cc1ccc(NS(=O)(=O)c2ccc3c(c2)CCC(=O)N3)cc1C,0.79µM,.,.,.,.,?,?
CC(C)(C)NC(=O)CN(Cc1cccs1)C(=O)C1COc2ccccc2O1 (stereo not drawn),.,.,.,.,.,.,/
O=S(=O)(NCCCCNS(=O)(=O)c1c(F)cccc1F)c1ccc2c(c1)OCCO2,/,.,.,.,.,.,.
COc1ccc(OC)c(NC(=O)Nc2c(C)n(C)n(-c3ccccc3)c2=O)c1,/,/,/,.,/,/,/
N#CC(C#N)=C1c2cc(S(N)(=O)=O)ccc2-c2ccc(S(N)(=O)=O)cc21,0.71µM,.,.,.,.,.,.
O=C(Nc1ccc2oc(-c3cccnc3)nc2c1)c1ccc(Br)cc1,/,/,/,.,/,/,/
Cc1ccc2nc(Cn3cc(C(F)(F)F)ccc3=O)cc(=O)n2c1,.,.,.,.,.,.,/
Cc1ccc(NC(=O)CN2CCCC2c2cccs2)cc1S(=O)(=O)N1CCCCC1 (stereo not drawn),/,.,.,.,.,?,/
O=S(=O)(c1ccc2c(c1)OCCO2)N1CCN(S(=O)(=O)c2ccccc2F)CC1,/,/,/,/,/,/,.
COc1cccc(C(=O)N2CCC(CCC(=O)Nc3cccc(C)c3)CC2)c1,.,.,.,.,.,.,/
O=S(=O)(NCCCCCNS(=O)(=O)c1ccccc1)c1ccccc1,1.4µM,.,.,.,.,?,.
O=C(COc1ccc(S(=O)(=O)NC2CCCCC2)cc1Cl)NCc1ccc2c(c1)OCO2,.,.,.,.,.,.,/
CCOc1ccc(C(=O)NCc2ccco2)cc1OC,.,.,.,.,.,.,/
O=C(CCCl)N1CCCC2(CCCCC2)C1,.,.,.,.,.,?,/
O=S(=O)(NC1CCC(NS(=O)(=O)c2c(F)cccc2F)CC1)c1ccc2c(c1)OCCO2 (stereo not drawn),/,.,.,.,.,?,.
O=S(=O)(NCCNS(=O)(=O)c1c(F)cccc1F)c1ccc2c(c1)OCCO2,/,.,.,.,.,.,.
O=C(O)c1ccc2c(c1)C(=O)N([C@H](Cc1c3ccccc3cc3ccccc13)C(=O)O)C2=O,/,.,/,/,/,/,/
COc1ccc(-c2cc(-c3c(O)c(OC)c4occc4c3OC)[nH]n2)cc1,.,.,.,.,.,.,/
Cc1cc(C)cc(NC(=S)/C(=C(\[O-])c2ccc(Cl)cc2Cl)[n+]2ccccc2)c1,.,.,.,.,.,.,/
CCN(CC)S(=O)(=O)c1ccc(N2CCOCC2)c(NC(=O)c2ccc(F)cc2)c1,.,.,.,.,.,?,/
NS(=O)(=O)c1ccc2c(c1)oc(=O)c1cc(S(N)(=O)=O)ccc12,0.35µM,.,.,.,.,.,.
COC(=O)c1[nH]c2ccccc2c1NS(=O)(=O)c1ccc(F)c(C)c1,10µM,.,.,.,.,.,.
COc1cccc(CNC(=O)CCC2CCCN(C(=O)c3cc(C4CC4)[nH]n3)C2)c1 (stereo not drawn),3.5µM,.,.,.,.,.,.
O=c1[nH]c(SCc2nc3ccccc3n2Cc2ccccc2)nc2ccccc12,.,.,.,.,.,?,/
COc1ccc(S(=O)(=O)N2CCN(S(=O)(=O)c3ccc(OC)cc3)CC2)cc1,/,.,/,/,/,/,.
CCCc1nc2oc3cc(OC)ccc3c(=O)c2c(=O)n1Cc1ccco1,?,.,?,.,.,.,/
CN(c1ccccc1)S(=O)(=O)c1cccc(C(=O)NCCc2ccc(O)c(O)c2)c1,1.4µM,?,.,.,.,?,.

# From PubChem BioAssay
